This passage reports Potency, cell number change and lipid storage change, negative = inhibition results from PubChem BioAssay AID2685 (National Center for Advancing Translational Sciences (NCATS), 2010).

The whole screen tested about 320,000 compounds, of which about 2,100 (0.66%) were called active. Not shown: some 53% with an inconclusive outcome. Calls come from the whole dose curve; as a rule, active = well fitted inhibition curve with a large enough effect in the signal ratio, with a control signal flat (not every such curve was filed as active); inconclusive = small, poorly fitted or top-dose-only effect, or effect the other way, or a change in a side signal; inactive = flat fitted curve, though single readings scatter; the % refers to the signal ratio. Shown is part of a subset that was picked to be rich in actives.
Potency is the fitted concentration of half-maximal effect.

This test in a line: qHTS Assay for Lipid Storage Modulators in Drosophila S3 Cells.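 For cell number change: cells counted by Cell Tracker Red CMTPX staining in the red channel.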 For lipid storage change, negative = inhibition: % is set by controls: 0 for no effect and ±100 for the full control effect. The conditions noted are these: BODIPY lipid droplet fluorescence, 18-24 h, cells fed with added oleic acid; cell number change: measured here: cell count max response; series mostly up to 46.1 µM. The essentials: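 Drosophila S3 cells got compounds at several concentrations plus oleic acid (400 uM solution). Laser-scanning cytometry with 488 nm excitation read lipid droplets at 500-530 nm and cells at 575-640 nm. Percent activity was relative to 20 uM Triacsin C.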
A general note: Quantitative high-throughput screening tests each substance at several concentrations.
In the case of `CC1(C)CC(=O)C=C(NCCc2ccccc2)C1`, the Potency result was “inactive” and the cell number change amounted to 5.18%.
The corresponding values for `CC(=O)Nc1nnc(S(=O)(=O)N2CCN(c3ccc([N+](=O)[O-])cc3Cl)CC2)s1` are “inactive” and -24.2%.
The like results for `COc1nc(N2CCCC2)nc(-n2nnc(C(C)=O)c2C)n1` were, in that order, “inactive” and 9.7%.
The like results for `CCOc1cc(-c2ccc3c(c2)OCO3)cc(=O)c2c(C)oc(C)c12` were, in that order, “inactive” and -26.2%.
With `O=C(NCCCCO)c1ccc2c3c(cccc13)CC2`, the Potency entry is “inactive” and the cell number change was -6.57%.
Take `COc1cccc(NC(=O)C(=O)NCCC2CCCCN2S(=O)(=O)c2cccs2)c1` (configuration not stated): the lipid storage change, negative = inhibition was -10.7% [at 0.0737 µM] (inactive).
As for `Cn1nc(C(=O)Nc2nc(-c3ccccn3)cs2)c2ccccc2c1=O`, the Potency entry was “inactive” and the cell number change was determined as -20.7%.
As for `COc1ccccc1C(=O)COC(=O)c1ccc(Cl)nc1`, the Potency result is “inactive” and the cell number change was -5.19%.
The corresponding values for `CN(CC(=O)Nc1cccc(F)c1)C(=O)c1cccc2ccccc12` are 5.8 µM (active) and -19.1%.
The corresponding values for `CCc1ccc(NC(=S)N2CCC(NC(=O)c3ccccc3OC)CC2)cc1` are “inactive” and 12.5%.
Regarding `Cc1ccc(C(=O)CCC(=O)OCc2nnc(-c3ccccc3)o2)cc1`, the Potency entry is “inactive”.
For `CCCCNC(=S)NNC(=O)c1cccnc1`, the Potency result was “inactive” and the cell number change came to 0.804%.
The like results for `COc1ccc(-c2nc(SC(C)C(=O)NC3CC3)n[nH]2)cc1` (configuration not stated) were, in that order, 1.84 µM (active) and -10%.
Turning to `COC(=O)NNC(=O)c1ccccc1OC`, the Potency entry is “inactive” and the cell number change is -18.2%.
The corresponding values for `Cc1cccc2cc(COC(=O)C3CCCCC3)c(=O)[nH]c12` are “inactive” and 10.5%.
Turning to `CCOC(=O)C1CCN(C(=O)c2ccc(N3CCCC3=O)cc2)CC1`, the Potency result is “inactive” and the cell number change worked out at 2.94%.
With `COc1ccccc1NC(=O)COC(=O)/C=C/c1ccc2c(c1)OCO2`, the Potency result was “inactive” and the cell number change was 18%.
As for `CCCCC(Sc1nc(N)c(NC(=O)c2ccco2)c(=O)[nH]1)C(=O)O` (configuration not stated), the Potency entry is “inactive” and the cell number change is -24.3%.
In the case of `COc1ccc(S(=O)(=O)N2CCCC(C(=O)N3CCOCC3)C2)cc1C` (configuration not stated), the Potency entry is “inactive” and the cell number change was 17.1%.
The corresponding values for `CCN(CC)S(=O)(=O)c1ccc(OC)c(NC(=O)C2CC(=O)N(c3ccc4c(c3)OCCO4)C2)c1` (configuration not stated) are “inactive” and -25.9%.
Turning to `O=C(Nc1ccc(N2CCOCC2)cc1)c1ccc([N+](=O)[O-])o1`, the Potency result was “inactive” and the cell number change is -16.7%.
For the compound `Cc1cccc(-n2ncc3c(NCc4cccnc4)ncnc32)c1`, the Potency result is “inactive” and the cell number change was -21%.
Take `COc1ccc(N=C2S/C(=C\c3cc(C)n(C)c3C)C(=O)N2C)cc1`: the Potency result is “inactive” and the cell number change was 20.4%.
The like results for `Cc1ccc(C(C(=O)NCc2ccc(F)cc2)N(Cc2ccco2)C(=O)c2snc(C(N)=O)c2N)o1` (configuration not stated) were, in that order, 13 µM (active) and -23%.
In the case of `Cc1nc(N2CCN(c3ccccc3O)CC2)c2c(-c3ccccc3)csc2n1`, the Potency is 4.11 µM (active) and the cell number change was found to be -4.5%.
The like results for `COCCN(C(=O)CCC(=O)Nc1nccs1)C(C(=O)NC(C)(C)C)c1ccc(F)cc1` (configuration not stated) were, in that order, “inactive” and 9.66%.
As to `Cc1ccc(C)c(NC(=O)c2cc[n+](C)cc2)c1`, the Potency result is “inactive” and the cell number change was -24.7%.
For `O=C(CN1CCN(S(=O)(=O)c2ccccc2)CC1)Nc1ccc(Cl)c([N+](=O)[O-])c1`, the Potency entry is “inactive” and the cell number change was found to be 22%.
The corresponding values for `CCOC(=O)C1CCN(c2cc3c(cc2NC(=O)c2ccc(F)cc2)n(C)c(=O)n3C)CC1` are “inactive” and -8.96%.
The corresponding values for `Cn1c(CNC(=O)OC(C)(C)C)nnc1SCc1c(Cl)cccc1Cl` are “inactive” and -2.58%.
The corresponding values for `CCC(N1CCOC1=O)S(=O)(=O)c1ccc(C)cc1` (configuration not stated) are 25.9 µM (active) and -15.9%.
Regarding `Nc1c(C(=O)O)sc2nc(-c3ccccc3)cc(-c3ccc(Cl)cc3)c12`, the Potency result is “inactive” and the cell number change was determined as -6.59%.
The corresponding values for `O=C1Cc2ccccc2C(=O)N1c1ccccc1` are 10.3 µM (active) and 9.57%.
The like results for `O=C(NCc1cccc(Cl)c1)C1CCC(=O)N(CCCN2CCCC2=O)C1` (configuration not stated) were, in that order, 1.84 µM (active) and 15.8%.
For the compound `COC(c1ccccc1)c1nnc(CCC(=O)N2CCCCCCC2)o1` (configuration not stated), the Potency result was “inactive” and the cell number change turned out to be 7.76%.
The corresponding values for `CC(C)NS(=O)(=O)c1ccc(CCC(=O)NCc2ccccn2)cc1` are “inactive” and 6.74%.
The corresponding values for `CCOC(=O)C1=C(C)N=c2s/c(=C/c3ccc(OCC(=O)O)cc3)c(=O)n2C1c1ccc(OC)cc1OC` (configuration not stated) are 11.6 µM (active) and -12.6%.
The corresponding values for `COc1cc2c(cc1OC)CN(C(=O)Nc1ccccc1)CC2` are “inactive” and 6.01%.
As for `COc1ccc(N(CC(=O)NCCSC2CCCCC2)S(=O)(=O)c2ccccc2)cc1OC`, the Potency result is “inactive” and the cell number change was -12.6%.
With `CCc1c(O)nc(SCC(=O)Nc2ccccc2OC)n(-c2ccccc2C)c1=O`, the Potency result is “inactive”.
As to `NS(=O)(=O)c1cc(Cl)c(NC(=O)COC(=O)c2ccccn2)c(Cl)c1`, the Potency entry is “inactive” and the cell number change came out at 16.5%.
For the compound `COc1ccccc1/C=C/c1onc(C)c1S(=O)(=O)N1CCC(C(=O)NC2CCCCCC2)CC1`, the Potency entry was “inactive” and the cell number change stood at -0.659%.
The like results for `COc1ccc(Cl)cc1NC(=O)COC(=O)CCNC(C)=O` were, in that order, “inactive” and 0.288%.
As for `COc1ccccc1N(CC(=O)NCc1ccc(F)cc1)C(=O)CCC(=O)Nc1nccs1`, the Potency result was “inactive” and the cell number change was -10.4%.
Consider `CN(C)S(=O)(=O)N1CCN(C(=O)c2ccccc2)CC1`, for which the Potency is 23.1 µM (active) and the cell number change worked out at 10.4%.
